From PubChem BioAssay AID504334 (NMMLSC, 2011) come the findings set out here.

The source made the active and inactive calls.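 The calls were made as follows: active = response relative to DMSO over 150%; inconclusive = yeast strain with under 70 recorded events; inactive = the rest.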

This test in a line: yeast AGP1-GFP fluorescence change, single-dose confirmation – cell-based, flow cytometry, S. cerevisiae, cherry pick set 3 (AID 504334).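 Also: median GFP fluorescence per well by flow cytometry over the all cells gate; ratio of sample to mean DMSO control signal so DMSO = 100% not 0%.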 The following applies: S. cerevisiae AGP1-GFP strain, 3 h, at 10 µM, hits give high values.
Consider `CN(C)C(=O)Oc1ccnc2cc(Cl)ccc12`, for which the percent response vs DMSO is 104% (inactive).
In the case of `CN(C)C(=O)Oc1ccc(Cl)c2cccnc12`, the percent response vs DMSO was 93.4% (inactive).
As to `Cc1ccc2c(c1N)C(=O)c1ccccc1C2=O`, the percent response vs DMSO is 105% (inactive).
The figure for `CN1CCN(c2ncnc3ccc(Br)cc23)CC1` is 103% (inactive); for `C/C(O)=C(\C#N)C(=O)Nc1cc(Br)ccc1Br` it is 100% (inactive); for `CCN1CCN(c2ncnc3ccc(Br)cc23)CC1` it is 99.8% (inactive).
